Laboratory results taken from PubChem BioAssay AID504832 (National Center for Advancing Translational Sciences (NCATS), 2011).
Where “and” joins values, the source holds several entries; their conditions need not be identical. Identical values can stand only once. Hit rate of the full screen: of about 310,000 compounds, about 18,000 (5.8%) were called active. Inconclusive results (about 22%) are left out. Calls come from the whole dose curve; as a rule, active = well fitted inhibition curve with a large enough effect; inconclusive = small, poorly fitted or top-dose-only effect, or another doubt; inactive = no such curve, though single readings can be large or run the other way. This excerpt belongs to a sample that is enriched for actives. Some compounds were tested as several samples or in several runs, with calls that do not always agree.

Test: Primary qHTS for delayed death inhibitors of the malarial parasite plastid, 48 hour incubation
Conditions: P. falciparum luciferase growth in erythrocytes; series mostly up to 28.7 µM; activity change, negative = inhibition: at the top concentration
In short: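 In quantitative HTS format, infected erythrocytes bearing luciferase-reporter parasites were treated for a single generation at 37 C. Luminescence after adding detection reagent served as the growth measure.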
% is set by controls: 0 for no effect and ±100 for the full control effect; potency is the fitted concentration of half-maximal effect.

SMILES	activity change, negative = inhibition	Potency
O=C(O)CSc1c2c(nc3cc(C(=O)Nc4cccc(C(F)(F)F)c4)ccc13)CCCC2	-7.64% (inactive)	–
COCCN(C(=O)CC1CCCCC1)c1c(N)n(CC(C)C)c(=O)[nH]c1=O	-16.3% (inactive)	–
CC(=O)c1ccc(Cc2ncc(C(F)(F)F)cc2Cl)s1	–	13.1 µM (active)
CCN(CC(=O)Nc1ccccc1C(F)(F)F)C(=O)CSCc1c(C)noc1C	23.7% (inactive)	–
CNCC[C@H](Oc1ccc(C(F)(F)F)cc1)c1ccccc1	–	10.4 µM (active)
Cc1cccc(NC(=O)CSc2nnc(-c3ccco3)o2)c1	14.3% (inactive)	–
Cc1ccc(-c2nc(CS(=O)(=O)CC(=O)NCc3ccc4c(c3)OCO4)c(C)o2)cc1	2.89% (inactive)	–
CC1(C)NC(=O)N(CC(=O)Nc2cc(C(F)(F)F)cc(C(F)(F)F)c2)C1=O	46.2% (inactive)	–
CCOC(=O)c1nnn(-c2nonc2OC)c1-c1ccccc1	12.2% (inactive)	–
COc1ccc(S(=O)(=O)NNC(=O)Nc2ccc(C)cc2)c(OC)c1	-0.777% (inactive)	–
Cc1ccc(C(=O)N/C(=C\c2cn(C)c3ccccc23)C(=O)N2CCN(C)CC2)cc1	-20% (inactive)	–
COc1ccc(/C=C(\C#N)C(=O)OCC(=O)N(C)C2CCS(=O)(=O)C2)cc1 (stereo not given)	2.01% (inactive)	–
CC(=O)Oc1cccc(N2C(=O)CC(Nc3ccc(N4CCOCC4)cc3)C2=O)c1 (stereo not given)	16% (inactive)	–
COc1ccccc1NC(=O)C(C)OC(=O)c1ccc(-n2cnnn2)cc1 (stereo not given)	-2.09% (inactive)	–
CCOC(=O)c1cnc(-n2nc(C)cc2C)nc1-n1nc(C)cc1C	6.57% (inactive)	–
O=C(NNC(=O)C1CCN(c2ncccn2)CC1)c1ccccc1	6.9% (inactive)	–
O=C(O)c1ccc(NC(=O)c2ccc(COc3ccc(Cl)cc3)o2)cc1	-0.403% (inactive)	–
CCCc1cc(=O)[nH]c2nnc(SCC(=O)Nc3nnc(SCC)s3)n12	-12.8% (inactive)	–
CN(CC(=O)NCc1ccc2c(c1)OCO2)CC(=O)Nc1ccc(F)c(F)c1F	-11.9% (inactive)	–
CSc1ccccc1NC(=O)COC(=O)CCCOc1ccc(C)cc1	-20.5% (inactive)	–
Cc1ccc(/C=N/NC(=O)CNC(=O)COc2ccccc2)o1	4.28% (inactive)	–
N#CC1(NC(=O)COC(=O)CSc2ccc(F)cc2)CCCCC1	1.97% (inactive)	–
O=C(Nc1cc(-c2nc3ncccc3o2)ccc1Cl)c1ccco1	10.3% (inactive)	–
Cc1cccc(C)c1Nc1c(-c2ccccc2O)nc2ncccn12	–	2.94 µM (active)
COCCOC(=O)C1=C(C)N=c2s/c(=C\c3cccs3)c(=O)n2C1c1cccs1 (stereo not given)	–	4.15 µM (active)

SMILES	activity change, negative = inhibition	Potency
CCC(c1nnnn1Cc1ccco1)N(Cc1cc2cc(OC)ccc2[nH]c1=O)C1CCCCC1 (stereo not given)	–	11.7 µM (active)
CCOC(=O)N/N=C/c1cccnc1	8.05% (inactive)	–
COc1cccc(CNc2ncc(-c3ccccc3)n2C)c1	31.6% (inactive)	–
CCN(CC)C(=O)N(CC)Cc1ccccc1	3.09% (inactive)	–
O=C(COC(=O)c1ncc(Cl)c(Cl)c1Cl)NCc1ccccc1	-2.97% (inactive)	–
CCOC(=O)c1c(C)nc(-c2ccccc2)nc1NC(=O)C(C)C	176% (inactive)	–
O=C(COc1ccc(Cl)cc1)Nc1ccc2c(c1)OCO2	20.7% (inactive)	–
CCCCOC(=O)Nc1nnc(CC(=O)NCc2ccccc2)s1	1.81% (inactive)	–
N=c1n(CCc2ccccc2)c2ccccc2n1Cc1ccccc1F	–	9.28 µM (active)
CCOC(=O)C1=C(C)N=C2c3ccccc3C(=O)C2C1c1ccc(Br)cc1 (stereo not given)	–	9.28 µM (active)
Cc1c(C)c(C)c(S(=O)(=O)N2CCC3(CC2)OCCO3)c(C)c1C	14.3% (inactive)	–
CSc1nc2ccc(C)cc2c(=O)n1-c1cccnc1	-8.37% (inactive)	–
CC1=CCC2C(=O)N(c3cccc(C(=O)NC(C)c4ccccc4)c3)C(=O)C2C1 (stereo not given)	6.23% (inactive)	–
Cc1ccnc(NS(=O)(=O)c2ccc(NC(=O)c3oc4ccccc4c3C)cc2)n1	5.56% (inactive)	–
CCCCCc1ccc(-c2ccc(OCC)cc2)nc1	78.2% (inactive)	–
N=c1oc2ccccc2cc1C(=O)N/N=C/c1ccccc1	23.4% (inactive)	–
O=C(/C=C/c1cccc([N+](=O)[O-])c1)N1CCN(Cc2ccccc2)CC1	-22.8% (inactive)	–
Cc1cc(=O)oc2cc(NC(=O)C(C)Oc3ccccc3)ccc12 (stereo not given)	4.87% (inactive)	–
COc1ccc(C(=O)N2CCCCC2C(=O)Nc2ccc(-n3nc(C)cc3C)cc2)o1 (stereo not given)	-12.2% (inactive)	–
COc1cccc(OCc2nnc3n2N=C(c2ccccc2)C(CC(=O)O)S3)c1 (stereo not given)	-4.69% (inactive)	–
CCN(CC)Cc1c(C(=O)OC)nnn1-c1nonc1N	-3.97% (inactive)	–
O=C(CN1C(=O)CC(c2ccccc2)=Nc2ccccc21)NC1CCCCC1	–	9.28 µM (active)
CC1CN(C(=S)Nc2ccc(S(N)(=O)=O)cc2)CC(C)O1 (stereo not given)	-0.819% (inactive)	–
Cc1cccc(N=C2SC(C)CN2C(=O)CN2C(=O)NC3(CCCC3)C2=O)c1 (stereo not given)	-26.9% (inactive)	–
COc1ccc(CCNCC(O)Cn2ccc3ccccc32)cc1OC (stereo not given)	–	10.4 µM (active)

SMILES	activity change, negative = inhibition	Potency
O=C1C=C(c2cc(C(F)(F)F)cc(C(F)(F)F)c2)C[C@@H](c2ccc3c(c2)OCO3)C1	–	8.28 µM (active)
O=C(NCCN1CCN(C(=O)c2cccc([N+](=O)[O-])c2)CC1)C(=O)NCc1ccc(Cl)cc1	2.56% (inactive)	–
COc1ccc(CNC(=O)C2CCN(S(=O)(=O)N3CCOCC3)CC2)cc1	2.02% (inactive)	–
COc1cc(S(=O)(=O)N2CCN=C2c2ccccc2)ccc1Cl	-8.03% (inactive)	–
COc1ccccc1CNC(=O)COC(=O)CNS(=O)(=O)c1ccc(NC(C)=O)cc1	-22% (inactive)	–
COc1ccc2[nH]c(=O)c(C3c4cc(OC)c(OC)cc4CCN3C(=O)c3ccco3)cc2c1 (stereo not given)	–	13.1 µM (active)
CCc1ccc(Nc2n[n+](-c3ccccc3)c(-c3cccc(Cl)c3Cl)s2)cc1	–	4.15 µM (active)
Cc1cc(/C=N/NC(=O)c2cccnc2)c(C)n1CC(C)C	57.6% (inactive)	–
CN(C(=O)CN(CCO)CC(=O)N(C)C(C)(C)Cc1ccccc1)C(C)(C)Cc1ccccc1	–	inactive and 9.28 µM (active)
CC(C(=O)N1CCN(c2ccccc2F)CC1)c1ccc([N+](=O)[O-])cc1 (stereo not given)	-73.8% (inactive)	–
CC(=O)Oc1cccc(N2C(=O)C3CC=C(Cl)CC3C2=O)c1 (stereo not given)	–	11.7 µM (active)
Cc1ccc(C)c(S(=O)(=O)N2CCN(CC(=O)Nc3ccc([N+](=O)[O-])cc3)CC2)c1	-29% (inactive)	–
COc1ccc(NC(=O)c2cc([N+](=O)[O-])ccc2NC(=O)CNC2CCCCC2C)c(OC)c1 (stereo not given)	–	6.57 µM (active)
COc1cccc(CNS(=O)(=O)c2ccc3c(c2)N(C(C)=O)CCS3)c1	-9.9% (inactive)	–
Cc1ccc(C(=O)COC(=O)CCN2C(=O)C3C4CCC(C4)C3C2=O)cc1C (stereo not given)	49.8% (inactive)	–
Cc1ccc(S(=O)(=O)N2CCN=C2SCc2c(F)cccc2Cl)cc1	-16.6% (inactive)	–
Cc1ccc(Nc2nnc(SCc3ccccc3)s2)cc1	-9.22% (inactive)	–
COc1ccc(NC(=O)CCCC2CCCCC2)c(OC)c1	107% (inactive)	–
COc1ccc(NS(=O)(=O)c2ccc(N3CCN(CCO)CC3)c([N+](=O)[O-])c2)cc1	-3.24% (inactive)	–
Cc1ccnc(N2CCCC(C(=O)Nc3cc(F)ccc3C)C2)n1 (stereo not given)	3.36% (inactive)	–
CCCn1cc(S(=O)(=O)c2ccc(C)cc2)c(=O)c2cc(OCC)ccc21	-6.8% (inactive)	–
CCC(=O)N(Cc1cc2cc(OC)ccc2[nH]c1=O)c1ccccc1C	11.8% (inactive)	–
CCOc1ccc(OCC)c(NC(=O)CCS(=O)(=O)c2ccc(C)cc2)c1	-25.3% (inactive)	–
CC(=O)c1cccc(NC(=S)N2CCCC2)c1	11.9% (inactive)	–
CCn1nc(C)c(NC(=O)/C=C/c2ccc(OC)c(COc3ccc(Br)cc3)c2)c1C	–	8.28 µM (active)

SMILES	activity change, negative = inhibition	Potency
CCC(=O)N1c2ccc(S(=O)(=O)NCc3ccco3)cc2CC1C (stereo not given)	44.5% (inactive)	–
COCCN(CCOC)c1nc(N)c2c(N)nc3c(c2c1C#N)CC(=O)N3Cc1ccc(Cl)cc1	–	1.65 µM (active)
COCCOC1CCN(C(=O)c2ccc(OC)c(OC3CCN(C(C)C)CC3)c2)CC1	10.5% (inactive)	–
COc1ccccc1CNS(=O)(=O)c1ccc2c(c1)NC(=O)CS2	28.6% (inactive)	–
COc1ccc2[nH]c3c(=O)n(Cc4ccco4)cnc3c2c1	34.4% (inactive)	–
CCCCCCCCC(=O)NCCOc1ccccc1	13% (inactive)	–
CCN(CC)C(=O)Oc1ccc(Br)cc1C(=O)Nc1ccc(F)c(Cl)c1	–	9.28 µM (active)
O=C1C(=O)N(CCCN2CCOCC2)C(c2ccc([N+](=O)[O-])cc2)/C1=C(\O)c1ccc2c(c1)OCCO2 (stereo not given)	-15.6% (inactive)	–
Cc1ccc(CN2CCCC(C(=O)c3ccc4c(c3)OCO4)C2)cc1C (stereo not given)	2.04% (inactive)	–
CC(=O)Nc1ccc(S(=O)(=O)Nc2cc(C)cn(Cc3ccc(C)cc3)c2=O)cc1	8.83% (inactive)	–
CN(Cc1ccccc1)C(=O)CCc1ccccc1	7.4% (inactive)	–
Fc1ccccc1C(c1nnnn1Cc1ccc2c(c1)OCO2)N1CCN(Cc2ccccc2)CC1 (stereo not given)	–	6.57 µM (active)
COc1cccc(CNS(=O)(=O)c2ccc3c(c2)CC(C)N3C(=O)C2CCC2)c1 (stereo not given)	-10.2% (inactive)	–
CCOC(=O)C1(CCOC)CCN(Cc2cc3ccccc3s2)CC1	37.1% (inactive)	–
O=C(/C=C/c1cccc([N+](=O)[O-])c1)OCC(=O)N1CCOCC1	31.3% (inactive)	–
Cc1cccc(C)c1NC(=O)CSc1nnc(-c2ccccc2)n1Cc1ccc2c(c1)OCO2	-15.3% (inactive)	–
NC(N)=N/N=C/c1ccc(Cl)c([N+](=O)[O-])c1	–	1.47 µM (active)
COC(=O)c1ccc(/C=N/NC(=O)C(=O)N2CCCCCC2)cc1	0.0405% (inactive)	–
CCn1ccnc1CN(C)C(=O)c1cc(COc2ccc(Cl)cc2OC)on1	8.14% (inactive)	–
Cc1ccc(S(=O)(=O)NCCCn2ccnc2)cc1C(=O)NC(C)C	16.4% (inactive)	–
Clc1ccc(C2=CSC3=Nc4cccc5cccc(c45)N23)cc1	–	1.85 µM (active)
Cc1cc(C)c2[nH]c(=O)c(C(c3nnnn3Cc3ccc4c(c3)OCO4)N3CCCC3)cc2c1 (stereo not given)	–	13.1 µM (active)
Cc1sc2ncnc(N3CCC(C(=O)Nc4nc5ccc(Cl)cc5s4)CC3)c2c1C	29.9% (inactive)	–
O=C(N/N=C/c1cccnc1)c1ccc(NC(=O)c2ccc(F)cc2)cc1	-9.95% (inactive)	–
COc1cc([N+](=O)[O-])ccc1NC(=O)CN1CCCC1	22.4% (inactive)	–
